Where a name gives a salt, the structure may show the parent alone.

Among the data in the supplement of paper PMC10127200 are Euclidean distance values, retold here.

For this assay, the system named is 786-O. The assay can be described thus: Euclidean distance of Cell Painting phenotypic profile (signed KS, 77 features) to DMSO centroid (dimensionless distance); 5 or 10 uM (library dependent); higher = stronger phenotypic change vs DMSO (phenoactivity). The conditions noted are these: 48 h. In short, it runs like this:
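Phenoactivity is computed as Euclidean distance to the median vehicle profile. The profiles, drawn from 77 Harmony features scored as signed Kolmogorov-Smirnov statistics versus same-plate vehicle wells, were corrected for plate position, correlation-weighted and replicate-averaged at the top dose. Stained cells were imaged confocally at 20X (9 fields/well) after 48 h with library compounds at 10 or 5 uM, 0.1% DMSO final, in five cancer lines and a healthy fibroblast line.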
`CC[C@H]1OC(=O)[C@@](C)(F)C(=O)[C@H](C)[C@@H](O[C@@H]2O[C@H](C)C[C@H](N(C)C)[C@H]2O)[C@](C)(OC)C[C@@H](C)C(=O)[C@H](C)[C@H]2N(CCCCn3cc(-c4cccc(N)c4)nn3)C(=O)O[C@]12C` [Solithromycin] registered an Euclidean distance of 1.63.

On to `CN1CCCC(n2nc(Cc3ccc(Cl)cc3)c3ccccc3c2=O)CC1` (configuration not stated) [Azelastine HCl], for which the Euclidean distance amounted to 1.09.

`C[C@H](O)[C@H](O)[C@H]1CNc2[nH]c(N)nc(=O)c2N1` [Sapropterin Dihydrochloride] came in with an Euclidean distance of 0.821.

Turning to `CN(C)c1ccc(C(=C2C=CC(=[N+](C)C)C=C2)c2ccc(N(C)C)cc2)cc1` [Crystal Violet], the Euclidean distance came out at 3.55.

As to `Cc1cccc(-c2[nH]c(C(C)(C)C)nc2-c2ccc3c(c2)OCO3)n1`, the Euclidean distance amounted to 1.83.

In the case of `CCCCC1=NC2(CCCC2)C(=O)N1Cc1ccc(-c2ccccc2S(=O)(=O)Nc2noc(C)c2C)c(COCC)c1`, the Euclidean distance turned out to be 1.6.

In the case of `COC(c1ccccc1)(c1ccccc1)[C@H](Oc1nc(C)cc(C)n1)C(=O)O` [Ambrisentan], the Euclidean distance is 1.45.

As for `CCN1CCC[C@H]1CNC(=O)c1cc(S(N)(=O)=O)ccc1OC` [Levosulpiride], the Euclidean distance amounted to 1.03.

The molecule `CCCOC(C(=O)OC1CCN(C)CC1)(c1ccccc1)c1ccccc1` [Propiverine hydrochloride] yielded an Euclidean distance of 1.73.

The molecule `O=C(O)CCC(=O)c1ccc(-c2ccccc2)cc1` [Fenbufen] came in with an Euclidean distance of 0.582.

On to `O=C(Nc1ccccc1Br)N[C@@H]1CCN(c2ccc(C(F)(F)F)cn2)C1`, for which the Euclidean distance turned out to be 0.896.

`C[C@]12CC[C@H](O)CC1=CC[C@@H]1[C@@H]2CC[C@]2(C)C(n3cnc4ccccc43)=CC[C@@H]12` [Galeterone]: the Euclidean distance worked out at 0.604.
